Assay results: PubChem BioAssay
Calls of active or inactive are those of the source. Unless noted, how the calls were made is not given here.

Tests used:
[1] = compound effects on lung adenocarcinoma cell viability – A549, calcein-AM fluorescence, 48 h, basal, profiling panel (AID 1162); conditions: higher = more signal; further: test concentration not given here
[2] = compound effects on differentiated 3T3-L1 adipocyte viability – cell-based, 3T3-L1 adipocytes, calcein-AM fluorescence, 48 h, basal, profiling panel (AID 1163); conditions: 3T3-L1 adipocytes viability, higher = more signal; further: test concentration not given here
[3] = compound effects on hepatocellular carcinoma cell viability – HepG2, calcein-AM fluorescence, 48 h, basal, profiling panel (AID 1164); conditions: higher = more signal; further: test concentration not given here
[4] = compound effects on multiple myeloma cell viability – MM1S, calcein-AM fluorescence, 48 h, basal, profiling panel (AID 1165); conditions: higher = more signal; further: test concentration not given here
[5] = calcein-AM signal in unstimulated myeloma cells – cell-based, calcein-AM fluorescence, 48 h, PK04 Diversity Set, profiling panel (AID 1166); conditions: RPMI8226 myeloma viability, higher = more signal;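 further: cells grown under basal conditions without added stimulus; test concentration not given here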
[6] = JC-1 mitochondrial signal, unstimulated HepG2 cells – cell-based, JC-1 fluorescence, 24 h, 100 nL compound, profiling panel (AID 1167); conditions: HepG2 mitochondrial potential, higher = more signal; further: test concentration not given here
[7] = JC-1 mitochondrial signal, unstimulated adipocytes – cell-based, JC-1 fluorescence, 3T3-L1 adipocytes, 24 h, 100 nL compound, profiling panel (AID 1168); conditions: JC-1 mitochondrial fluorescence, higher = more signal, called active from +8 up or from −8 down; further: test concentration not given here
[8] = JC-1 mitochondrial signal, unstimulated myeloma cells – cell-based, JC-1 fluorescence, RPMI8226, 24 h, 100 nL compound, profiling panel (AID 1169); conditions: JC-1 mitochondrial potential fluorescence, higher = more signal; further: test concentration not given here
[9] = JC-1 mitochondrial signal, unstimulated MM1S myeloma – cell-based, JC-1 fluorescence, 24 h, 100 nL compound, profiling panel (AID 1170); conditions: MM1S mitochondrial potential, higher = more signal; further: test concentration not given here
[10] = resazurin metabolic signal in A549 cells – cell-based, resazurin fluorescence, 24 h, PK04 Diversity Set, profiling panel (AID 1171); conditions: A549 viability, higher = more signal, called active from +8 up or from −8 down; further: test concentration not given here
[11] = resazurin metabolic signal in HepG2 cells – cell-based, resazurin fluorescence, 24 h, PK04 Diversity Set, profiling panel (AID 1172); conditions: HepG2 viability, higher = more signal; further: test concentration not given here
[12] = budding yeast growth changes without added modifier – OD600, strain BY4716, 24 h, basal condition, primary screen (AID 1173); conditions: S. cerevisiae BY4716 growth, OD600, 24 h; higher = more signal, called active from +8 up or from −8 down
[13] = viability profiling in MM1S myeloma cells – cell-based, resazurin fluorescence, basal, 24 h, PK04 Diversity Set, profiling panel (AID 1174); conditions: higher = more signal, called active from +8 up or from −8 down; further: test concentration not given here
[14] = target: Dihydroorotate dehydrogenase (quinone), mitochondrial (Plasmodium falciparum (isolate 3D7)) (UniProt Q08210); assay: inhibition of P. falciparum DHODH – biochemical, C-terminal His tag, absorbance 600 nm, primary screen (AID 1175); conditions: PfDHODH enzyme, DCIP absorbance 600 nm; higher = more signal, called active from +8 up or from −8 down;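 further: recombinant parasite enzyme with a five histidine tag at its C terminus; test concentration not given here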
Dihydroorotate dehydrogenase (quinone), mitochondrial (Plasmodium falciparum (isolate 3D7)), sequence (Q08210 whole entry, looked up): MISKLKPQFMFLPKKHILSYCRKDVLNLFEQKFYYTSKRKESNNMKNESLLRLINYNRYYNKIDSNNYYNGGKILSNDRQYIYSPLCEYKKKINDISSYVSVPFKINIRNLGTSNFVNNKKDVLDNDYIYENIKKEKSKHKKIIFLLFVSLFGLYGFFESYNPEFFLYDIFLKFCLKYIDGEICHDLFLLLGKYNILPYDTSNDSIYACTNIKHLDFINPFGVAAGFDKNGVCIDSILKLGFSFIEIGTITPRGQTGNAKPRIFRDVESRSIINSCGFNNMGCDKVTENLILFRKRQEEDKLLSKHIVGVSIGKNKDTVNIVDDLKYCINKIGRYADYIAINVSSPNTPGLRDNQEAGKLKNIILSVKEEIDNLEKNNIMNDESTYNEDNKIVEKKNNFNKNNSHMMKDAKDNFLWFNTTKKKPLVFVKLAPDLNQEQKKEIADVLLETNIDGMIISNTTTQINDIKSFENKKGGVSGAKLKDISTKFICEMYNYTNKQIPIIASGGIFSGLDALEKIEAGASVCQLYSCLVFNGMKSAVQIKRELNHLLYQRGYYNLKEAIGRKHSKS

[15] = inhibition of PAO1 biofilm formation – strain PAO1, LB-PBS medium, absorbance 600 nm, primary screen (AID 1176); further: test concentration not given here; conditions: P. aeruginosa PAO1 growth/biofilm, A600, 12 h; higher = more signal
[16] = growth modulation of vineyard yeast isolate – strain RM11-1a, OD600, basal, 24 h, primary screen (AID 1177);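 further: cultures grown under basal conditions with no added stressor; test concentration not given here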; conditions: S. cerevisiae RM11-1a growth, OD600, 24 h; higher = more signal, called active from +8 up or from −8 down
[17] = growth of efflux-deficient E. coli DRC39 – strain DRC39, OD650, 24 h, E. coli filamentation inducers, primary screen (AID 1178);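 further: growth measured as culture turbidity by optical density at 650 nm; test concentration not given here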; conditions: E. coli DRC39 acrAB, higher = more signal, called active from +8 up or from −8 down
[18] = growth of efflux-deficient E. coli DRC39 – strain DRC39, OD650, 48 h, E. coli filamentation inducers, primary screen (AID 1179);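 further: screen aims at cell division blockers that make cells filament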; conditions: E. coli DRC39 delta-acrAB growth, higher = more signal, called active from +8 up or from −8 down
[19] = viability profiling in RPMI8226 myeloma cells – cell-based, resazurin fluorescence, basal, 24 h, PK04 Diversity Set, profiling panel (AID 1180); conditions: higher = more signal;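 further: RPMI8826 multiple myeloma cell line at 5000 cells per well; test concentration not given here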
[20] = target: E3 ubiquitin-protein ligase XIAP (Homo sapiens) (UniProt P98170); assay: small molecules binding XIAP protein – biophysical, small-molecule microarray, fluorescence 635 nm, primary screen (AID 1181); conditions: higher = more signal;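 further: score merges 667 nm emission and signal to noise over triplicate slides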
E3 ubiquitin-protein ligase XIAP (Homo sapiens), sequence (P98170 whole entry, looked up): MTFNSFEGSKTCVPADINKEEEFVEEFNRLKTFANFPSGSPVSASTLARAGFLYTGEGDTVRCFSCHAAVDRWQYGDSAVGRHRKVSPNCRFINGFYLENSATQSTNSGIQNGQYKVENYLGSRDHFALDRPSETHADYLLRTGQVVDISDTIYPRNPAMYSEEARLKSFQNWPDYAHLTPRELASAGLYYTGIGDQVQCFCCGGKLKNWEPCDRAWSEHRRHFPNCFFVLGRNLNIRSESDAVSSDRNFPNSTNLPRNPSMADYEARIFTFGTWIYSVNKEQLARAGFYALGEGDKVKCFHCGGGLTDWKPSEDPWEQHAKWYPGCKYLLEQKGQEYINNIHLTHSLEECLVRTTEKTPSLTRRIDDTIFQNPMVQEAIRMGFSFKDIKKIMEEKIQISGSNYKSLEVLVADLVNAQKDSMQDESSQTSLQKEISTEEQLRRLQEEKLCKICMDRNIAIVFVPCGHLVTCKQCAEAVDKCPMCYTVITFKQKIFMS

Row | SMILES | z-score [1] | z-score [2] | z-score [3] | z-score [4] | z-score [5] | z-score [6] | z-score [7] | z-score [8] | z-score [9] | z-score [10] | z-score [11] | z-score [12] | z-score [13] | composite z-score [14] | z-score [15] | z-score [16] | z-score [17] | z-score [18] | z-score [19] | composite z-score [20]
1 | CC(C)C(CO)N1C(=O)[C@@H]2C3C(=O)OCCC/C=C\[C@H]3OC23C=CCN(Cc2ccccc2)C(=O)[C@@H]13 (stereo not given in full) | 0.214 | -0.0826 | 0.728 | 0.441 | -0.0976 | 0.161 | 0.256 (inactive) | -0.687 | 0.942 | 0.777 (inactive) | 0.49 | -0.612 (inactive) | 0.607 (inactive) | -0.479 (inactive) | -1.03 (inactive) | -0.0566 (inactive) | 1.15 (inactive) | 0.755 (inactive) | 1.14 | -0.166
2 | CC(C)N1C(=O)c2ccccc2[C@](C)(C(=O)NCC(F)(F)F)[C@@H]1c1ccc(CO)cc1 | 0.508 | 1.33 | 1.01 | 0.0226 | 0.177 | 0.686 | -0.0819 (inactive) | 0.261 | 1.38 | 0.87 (inactive) | -0.116 | -1.3 (inactive) | 0.117 (inactive) | -0.172 (inactive) | -0.618 (inactive) | -0.613 (inactive) | 0.558 (inactive) | -0.0513 (inactive) | 1.45 | -0.0195
3 | O=C1NC(=O)C2C1C=CC(C(O)c1ccc(B(O)O)cc1)N2Nc1ccc(Cl)cc1Cl (stereo not given) | -0.591 | -1.33 | -1.19 | -1.62 | -1.58 | -1.75 | -1.12 (inactive) | 0.482 | -0.682 | -0.616 (inactive) | -1.97 | -7.76 (inactive) | -1.19 (inactive) | -0.0575 (inactive) | 1.29 (inactive) | 1.48 (inactive) | 0.0436 (inactive) | -1.52 (inactive) | -1.78 | 0.0049
4 | O=C(NC1CC1)[C@@H]1c2ccccc2C(=O)N(Cc2ccc(OC(F)(F)F)cc2)[C@H]1c1ccc(CO)cc1 | 1.1 | 0.707 | -0.591 | 0.0839 | -0.0348 | 2.35 | 0.379 (inactive) | -0.261 | 0.825 | 1.03 (inactive) | 1.26 | -0.327 (inactive) | 1.23 (inactive) | 0.347 (inactive) | -0.233 (inactive) | -0.544 (inactive) | 0.392 (inactive) | 1.11 (inactive) | 0.718 | -0.239
5 | C=CCNC(=O)[C@H]1[C@@H]2C(=O)O[C@@H](c3ccccc3)[C@@H](c3ccccc3)N2[C@@H](c2ccccc2OCCO)[C@]12C(=O)N(C(=O)OCCOC)c1ccc(C#Cc3ccc(OC)cc3)cc12 | 0.005 | -0.182 | 0.0823 | -1.05 | -1.15 | 0.421 | 3.69 (inactive) | -0.981 | -1.13 | -0.958 (inactive) | -0.345 | 1.19 (inactive) | -0.637 (inactive) | -0.306 (inactive) | 2.23 (inactive) | 3.16 (inactive) | -0.604 (inactive) | 0.582 (inactive) | -1.17 | -0.113
6 | Cc1ccc(S[C@]2(C(=O)NCCCN(C)C)CC(=O)N(Cc3ccccc3C(F)(F)F)[C@@H]2c2ccc(CO)cc2I)cc1 | 0.476 | 0.449 | -0.297 | -2.72 | -1.87 | -0.817 | -0.395 (inactive) | -0.302 | -1.35 | 0.537 (inactive) | 0.0689 | -4.57 (inactive) | -3.16 (inactive) | -0.168 (inactive) | -0.0065 (inactive) | -1.55 (inactive) | -0.108 (inactive) | -0.65 (inactive) | -1.42 | 0.191
7 | CC(C)=CCCC(C)=CC(O)C1C=CC2C(=O)NC(=O)C2N1Nc1ccccn1 (stereo not given) | 0.531 | -0.446 | 1.29 | 0.617 | 0.586 | -0.23 | -0.503 (inactive) | 0.333 | 0.0809 | -1.39 (inactive) | -1.33 | 0.386 (inactive) | -0.58 (inactive) | 0.242 (inactive) | 1.55 (inactive) | -0.881 (inactive) | -0.222 (inactive) | 0.528 (inactive) | -0.754 | 0.0602
8 | CCCC=C(CCC)[C@@H](NC(=O)c1ccc(C(F)(F)F)cc1)c1ccc(C(F)(F)F)cc1 | -1.88 | -0.0493 | -0.751 | -1.53 | -3.65 | 4.85 | 0.216 (inactive) | -0.235 | -0.678 | 0.949 (inactive) | 0.706 | 2.01 (inactive) | 0.126 (inactive) | 0.256 (inactive) | 0.219 (inactive) | 2.66 (inactive) | -0.101 (inactive) | 0.0205 (inactive) | -1.9 | 1.11
9 | Cc1ccc(C(C)CC(O)C2C=CC3C(=O)N(C)C(=O)C3N2Nc2ccccc2)o1 (stereo not given) | -0.428 | -1.01 | 0.345 | -0.144 | 0.0166 | -1.35 | -0.592 (inactive) | 0.347 | -0.249 | -0.18 (inactive) | -0.243 | 0.372 (inactive) | -0.855 (inactive) | 0.164 (inactive) | 0.695 (inactive) | 0.051 (inactive) | -1 (inactive) | -0.466 (inactive) | -0.874 | 0.198
